# The supplement of paper PMC10105736
# Unmarked numbers belong to inactive results.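 The calls were made as follows: active = MAPPIT score above the 99th percentile of random reference set scores in the same batch; inactive = at or below it.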
# B1: CG1161 (protein)
# chain: MAHKRLFVYAVLLVICYLVGVTWAETAAQTFPAIGTNSNNNSNAQPAPVPAPAAPAAAAPLAKQVSAPTAAPPAKVIGQPVLAAPGKNSSNSSSTTECVCAGALLPRLDANGKELPICAECKCSHVARNTTLIKVVVIIVIWIISILVIYMLFLMCLDPLLNKRVKANYQEHTNEDDEPTPPLPAVNNQELSARANVLNRVGHQQDKWKRQVREQRRHIYDRHTMLN
# B2: mRpL13 (protein)
# chain: MSIAKRVQQWATFARTWHIYDCTWQNPFESAKLVKTHLLGLQKPIYHPMNDCGDHVVLINTREIALPGDEWVKRVYFHHTGYPGGASWTLAWQLHEKDPTMVMKKAVYNSMRGNLQRRHTMQRLHLFADDQVPEEILQNVTNQIRTPRSIPQRLDHIDKETLENFPNIMDYPKDYILR
# B3: vilya (protein)
# chain: MAKSQAGQTVEPEASKLWIHCNSCCALFCDKKHTFFLLACHHVFCERCVKVSAGRTPSDAPIFECSTCRRSVRGRQLTNSMPNHFKQLFHPEPFTIGNDFVETFQRGNHRHFDKYKERKELEMDKLFKDIEVAKSVCQKRFLEAQMLRVERKKLMQRSRYIKAEVANRKAEMHRMAQAYRSRSLTSQSSSSAQRSARGRPRGRGTATQSSSRRRSTESAKRQQITSFIHPPNNSFDL
# B4: ND-ACP (protein)
# chain: MSFTQIARSCSRLAATLAPRRVASGILIQSQASRMMHRIAVPSMTSQLSQECRGRWQTQLVRKYSAKPPLSLKLINERVLLVLKLYDKIDPSKLNVESHFINDLGLDSLDHVEVIMAMEDEFGFEIPDSDAEKLLKPADIIKYVADKEDVYE
# B5: Snap25 (protein)
# chain: MPADPSEEVAPQVPKTELEELQINAQGVADESLESTRRMLALCEESKEAGIRTLVALDDQGEQLDRIEEGMDQINADMREAEKNLSGMEKCCGICVLPCNKSQSFKEDDGTWKGNDDGKVVNNQPQRVMDDRNGMMAQAGYIGRITNDAREDEMEENMGQVNTMIGNLRNMALDMGSELENQNRQIDRINRKGESNEARIAVANQRAHQLLK
# B6: lobo (protein)
# chain: MPKVLFQKYKKVVSNIDPSRYSAKFKEIDEQRRSQGSESDFADEMEGEFEAEMEEMGSSEFSLSEGEPSLNIGKIDLSFPETVEEFENSPQCYPPSYYTLSPKERLLLLYAENFRKQLVLSYPKRRAMVLALPNECKVQKFVCTTIRPTAFIYTQLISSVEEIAKFVADFIQYEPLQDPINLPNRLISPETLLRKRKGNSYEMATLLVSMLIGAGHPALVVSGVAREETILNDQLAVPYPYPIVEVEVEEVKPKVEKPGQKYKLRGLPDLKSHLEEDMAEVHRQKEAEEKRIQDEIIRKQMEDLELLAVDRYHYRRSHAWVVIINNAPWSVKPKTTYTDVNGDVVEAPPTAIFIEPSTGFICETGCKQYILVDSIWNEYNYYVCKQKHQRVSELRWDLRDTKDWEHMLPGEPPEMRIYKMASDENVADEERDISEEKHLDCIGSWVERLHIGLADFEQRFPSSEKKIQYKGAIHERFSPYSQRDGKVMQLTIFNNDECTIPKVRYEYYENRSDLMRHVKYTYATDQFEEIFNKGRNDSLKSIEYFSDPSQQRKVHFFSASRIDSLELMVVEPGSLILHYKDRSDKCWYKEFEFTPAGNVLKKVTEKFLKASANDVCSNDIATRTFLFQQNKIVLKFHYTFGALTATVVEFTKPPRPDYGKELIYDEKLTKIYKANPLDPTRTNLELYRLLCEQLQYEDHLRKNFEKIFEDINNVFDLRKSEKAEPKLKFSIFDPLRNGAARAIRMRQFEEEEELKKEIASKPADFLAPYLVPYKHQEELTPEQSQNAYNACLNDLKSRFVSLLNNLQRHYEDLTSESKSLNRFLNKFENQFNNYDYKRLVQQSKDLELNKRMVQQRLTLTHEESQKKYEVVKNSLLKDPRLNFKKDDLARRASETSK
# B7: eIF3c (protein)
# chain: MSRFFANGSESESESSEEEIQATNFNKASAFQFSDDEEEVKRVVRSTKEKRYENLTSIIKTIRNHKKIKDIPNTLSSFEDLTRAYQKALPVISKEENGITPRFYIRCLAELEDFINEVWEDREGRKNLSKNNSKSLGTLRQKVRKYIKDFEDDLSRFREAPDQESEAEDEVVALESDGGDAGDDSDAGVKPTEAVPKAVKSAPAKAAPADDDDSDDSIDWDSDSESETESSDDENQYQNMRERFLKRTTEKEEKDDDKRKDKRKEQKTKIRKRAEDDEDGEWETVVKGHVVEKPKMFEKDAEIDVPLVLAKLLEIMSARGKKRTDRRLQIDLLFELRDISDQHNLGTAVSVKIHFNIISAIYDYNQKISEPMKLEHWALLLEVMQSMMKLLLANADIIMSESVAEEHEEYATSPFYVRGCPLAAVERLDDEFVKLLKECDPHSNDYVSRLKDEVNVVKTIELVLQYFERSGTNNERCRIYLRKIEHLYYKFDPEVLKKKRGELPATTSTSVDVMDKLCKFIYAKDDTDRIRTRAILAHIYHHAMHDNWFQARDLVLMSHLQDNIDAADPATRILYNRMMANLGLCAFRQGNVKDAHHCLVDLMVTGKPKELLAQGLLPQRQHERSAEQEKIEKQRQMPFHMHINLELLECVYLVSAMLLEIPYIAAHEFDARRRMISKTFYQQLRSSERQSLVGPPESMREHVVAAAKAMRCGNWQACANFIVNKKMNTKVWDLFYESDRVREMLTKFIKEESLRTYLFTYSNVYTSISIPSLAQMYELPVPKVHSIISKMIINEELMASLDDPSETVGMHRSEPSRLQALAMQFVDKVTNLVDVNEKVFDMKQGNFFQRGNMGNRGDRGYNRNQNNQGGNWLGQRRDRNNRNRNQRGHHKNNQDRQQQQQQQVQTIDEE
# B8: JIL-1 (protein)
# chain: MSRLQKQNYEILSGTSTSRLKNHQHPRESESLAYEEPDQMVRNHLNGQLVANGNGKTRKNSNSETMTNGKKSKLNTEGSGSGSGKTLNYNNNNNNNNSISATNGQYTNSSSKTTSASARDYTYRETISPPTPPSPPTTNVADIVCISDAESEDGRDPEREYYDQDMEEDEPNGIEIDESSSSLSKAKSNNAAAAAAAAAAAAAAAASKASSSTTPSYAMPTSNSTPLDLDNEAHQRDLEAVTDLKYYVKLYSDEAVSLNDFKIIRVLGTGAYGRVFLVRKLTRHDAGKLYAMKVLNKITVVQKRKTAEHTKTERVVLEAIQRNPFLVSLHYAFQSSSKLYLVLDFANGGELFTHLYHSENFEESRVRVYIAEVVLALEQLHQLGIIYRDIKLENILLDGEGHIVLSDFGLSKILTAENEYRAHSFCGTLEYMAPEIIRTGPPGHDSAVDWWSVGVLTFELLTGASPFATSDGQVQQSEISRRIQKEQPMIPSSFSANARDFVLKMLEKNPKRRLGGNHRDASEIKEHPFFNGINWQELRTKRRKAPYKPTLTAEDDVQNFSNEFTDQVPEDPECDAPPSRIRLFRGYTYVAPEHLEQMRRDNHCEIQYFNTGLQNIPCRPDDLELGTRTSNGAYGTCHFVVDSSTDLVFLAKIIPLSKFRPSEVDALISCALDTTNHKNIVSYHGTFREKCETWIVMEYLSGPELTASIRMDEDSCREIFLQLVMAVRHIHSKHFIHGDLKPENIMFENREDRTVKLIDFGSACYNNRFKSWKDKPRYTLDYAPPEMLADANLVTYSPAVDIYGLGATLYTMLVGHRPYRQNEDDVDHSAAAHHELRKRMRRGTFNQRSMRWESASPAFRHLVSWCLQRDPADRPTLSDILDSEWLQYGSNDPDVDIILPQQMVVDLSEDTMEQPTGGMFDDQQQLEFMHDKSAEDEGITLVSEPMDTTVATHESRRNAAAFSSVVAPTTDDEIVHERFDPAFEVQADFYGFDENAPPLPLPEEYYSELPLPEEDRQYIPPPPALIPVEPETTFRRPRTRQQRRTESQLVQPVSVATYEDSKASLRVLMQQLPPPGDNVVARIPKRTHRVVRTLPPTFGTTKREENFYGFSKTAISWRKTRASWRHFCLLINGVQQVLKVRFKKARRVYCLPHIKEEKLDHAYEKPLTFPRPKAQLKRTKREPKVPRPPTRVQPERARAMRQLYQFQ
# B9: CG5382 (protein)
# chain: MGLCKCPKRLVTNQFCFEHRVNVCEHCMVQSHPKCIVQSYLQWLRDSDYISNCTLCGTTLEQGDCVRLVCYHVFHWDCLNARQAALPANTAPRGHQCPACSVEIFPNANLVSPVADALKSFLSQVNWGRNGLGLALLSEEQSSSLKAIKPKVASQAAVSNMTKVHHIHSGGERERTKPNGHDAVSPHSVLLMDAFNPPSAGDYASSRRPLLPRQSPIGGTDRDDNKYQRRTPAELFSRWTRRFYAPSSRPPWRRTWFLVTAGILAFVLFVYLMAWLGRGGSDAVDEGWNNPNPQPNHYE
# B10: 128up (protein)
# chain: MSTILEKISAIESEMARTQKNKATSAHLGLLKAKLAKLRRELISPKGGGGGTGEAGFEVAKTGDARVGFVGFPSVGKSTLLSNLAGVYSEVAAYEFTTLTTVPGCIKYKGAKIQLLDLPGIIEGAKDGKGRGRQVIAVARTCNLIFMVLDCLKPLGHKKLLEHELEGFGIRLNKKPPNIYYKRKDKGGINLNSMVPQSELDTDLVKTILSEYKIHNADITLRYDATSDDLIDVIEGNRIYIPCIYLLNKIDQISIEELDVIYKIPHCVPISAHHHWNFDDLLELMWEYLRLQRIYTKPKGQLPDYNSPVVLHNERTSIEDFCNKLHRSIAKEFKYALVWGSSVKHQPQKVGIEHVLNDEDVVQIVKKV
# B11: croc (protein)
# chain: MHTLFSDQNSFTRHYAQTAAGYGSASAVAAASSASAAAAAHYAYDQYSRYPYSASAYGLGAPHQNKEIVKPPYSYIALIAMAIQNAADKKVTLNGIYQYIMERFPYYRDNKQGWQNSIRHNLSLNECFVKVARDDKKPGKGSYWTLDPDSYNMFDNGSFLRRRRRFKKKDVMREKEEAIKRQAMMNEKLAEMKPLKLMTNGILEAKHMAAHAAHFKKEPLMDLGCLSGKEVSHAAMLNSCHDSLAQMNHLAGGGVEHPGFTVDSLMNVYNPRIHHSAYPYHLNEDNLATVASSQMHHVHHAAAAHHAQQLQRHVAHVAHPLTPGGQGAGGQSSGHSPTTISTPHGPAHGGWYTPETPPSEPVPHNGQQGTPTHPGHNNNNSSSVLNHNGVGNGGGGGGGGGGGSSSVLTSSPTSALGFRDMIFEQNQSCQLDTGSPTGSLQSASPPASASVAAASAAAAAAVISSHHHHHHHHAALSGNLGQLGQLSNLSHYRPHVGHYQEYGIKYGV
# What was measured:
# Assay in all cases: MAPPIT interaction score (arbitrary units); higher = stronger binary interaction signal, active = hit call of the paper
# [1] = target: nw; conditions: MAPPIT configuration: N-N; pair source set: RRS
# [2] = target: nSyb; conditions: MAPPIT configuration: N-N; pair source set: DPIM
# [3] = target: mwh; conditions: MAPPIT configuration: N-N; pair source set: Curagen_high_conf
# [4] = target: orb; conditions: MAPPIT configuration: N-N; pair source set: DPIM
# [5] = target: msd5; conditions: MAPPIT configuration: N-N; pair source set: Curagen_low_conf
# [6] = target: msl-2; conditions: pair source set: Lit-BM-16
# [7] = target: ninaD; conditions: MAPPIT configuration: N-C; pair source set: screen_4
# [8] = target: nos; conditions: MAPPIT configuration: N-N; pair source set: Curagen_high_conf
# [9] = target: opa; conditions: MAPPIT configuration: N-N; pair source set: Finley_Y2H
# [10] = target: prd; conditions: MAPPIT configuration: N-N; pair source set: Finley_Y2H
# 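Also: HEK293T cells with Epo stimulation, STAT-responsive firefly luciferase reporter, fold induction versus unstimulated cells divided by the larger fold induction of two negative controls lacking either bait or prey.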
binder,measurement,setting,value
B1,MAPPIT interaction score,[1],0.0762
B2,MAPPIT interaction score,[2],-0.207
B3,MAPPIT interaction score,[3],0.602
B4,MAPPIT interaction score,[4],0.0809
B5,MAPPIT interaction score,[2],0.399
B6,MAPPIT interaction score,[5],2.32
B7,MAPPIT interaction score,[2],0.214
B8,MAPPIT interaction score,[6]; MAPPIT configuration: N-C,0.534
same,MAPPIT interaction score,[6]; MAPPIT configuration: N-N,0.0488
B9,MAPPIT interaction score,[7],0.641
B10,MAPPIT interaction score,[8],0.2
B11,MAPPIT interaction score,[9],-0.778
same,MAPPIT interaction score,[10],-0.752
